# According to PubChem BioAssay AID620 (Sanford-Burnham Center for Chemical Genomics, 2007):
# Among all 87,000 compounds or so, about 360 (0.41%) were called active. Rule as the data show it: active = cytotoxicity above about 50%; inactive = the rest. Shown is part of a subset that was picked to be rich in actives.
# Test: HT1080 cell viability loss – fluorescence readout (AID 620);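 also: cells exposed to compound overnight then 4 h with Alamar Blue; 0% = vehicle DMSO and 100% = killing control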
# Conditions: at 10 µM, active compounds read high
row,Compound,cytotoxicity
1,COc1cc(OC)cc(-n2nnnc2SCC(=O)N2CCCC2)c1,-5.2% (inactive)
2,O=C(COc1cccc2ccccc12)N1CCN(c2ccccn2)CC1,-9% (inactive)
3,Cc1cc(C)nc(N2CCN(c3nc(C)nc4c3oc3ccccc34)CC2)n1,-3.6% (inactive)
4,COC(=O)NCC(c1cccnc1)N1CCOCC1 (configuration not stated),2.8% (inactive)
5,CCOC(=O)N1CCN(c2c(N3CCN(c4ccccn4)CC3)c(=O)c2=O)CC1,-3% (inactive)
6,O=C(c1ccccc1-c1ccccc1)N1CCCC1,7.3% (inactive)
7,O=C(O)CCC(=O)c1c[nH]c2ccccc12,-4.6% (inactive)
8,COc1cccc(C2=NOC(C(=O)NCc3ccc(F)cc3)C2)c1 (configuration not stated),-1.1% (inactive)
9,COc1ccc(C2=NOC(C(=O)NCc3ccc(F)cc3)C2)cc1OC (configuration not stated),57.2% (active)
10,COc1ccccc1CNC(=O)CCS(=O)(=O)c1cccs1,-8.3% (inactive)
11,c1cc2c(cc1C1CCCCC1)c1c3n2CCCNC3CCC1 (configuration not stated),69.7% (active)
12,CCOC(=O)c1c(NC(=O)CSc2nnc(-c3ccccc3C)n2C)sc(C(C)=O)c1C,-23.9% (inactive)
13,COc1ccccc1-c1nnc2sc(-c3cc4ccccc4o3)nn12,53.5% (active)
14,Brc1ccc(C2=Nn3c(nnc3-c3n[nH]c4c3CCC4)SC2)cc1,56.3% (active)
15,Cc1cc(C(=O)NCCCN2CCOCC2)n(-c2ccccc2)n1,-1.5% (inactive)
16,Cc1ccc(NCC(=O)N/N=C\C(Br)=C\c2ccccc2)cc1,8.3% (inactive)
17,Cc1noc(C)c1CSc1nc2ccccc2c(=O)n1-c1ccc(Cl)cc1,-2.7% (inactive)
18,CCN(CC)c1ccc(-c2nn3c(-c4cccnc4)nnc3s2)cc1,2.9% (inactive)
19,Cc1cc2c(c(C)nn2-c2ccccc2)c(=O)o1,-11.4% (inactive)
20,Cc1ccc2cc(-c3noc(C4CCCCC4)n3)c(=O)[nH]c2c1,-0.9% (inactive)
21,CCOC(=O)C1=C(N)n2c(s/c(=C\c3ccco3)c2=O)=C(C(=O)OCC)C1c1ccco1 (configuration not stated),36.1% (inactive)
22,COc1ccccc1C(=O)N1CCN(c2cccc(C(F)(F)F)c2)CC1,58.7% (active)
23,CCOC(=O)N1CCN(C(=O)c2cc(-c3ccc(OCC)cc3)nc3ccccc23)CC1,54.9% (active)
24,O=C(Nc1ccc(N2CCOCC2)c(Cl)c1)c1c(F)c(F)c(F)c(F)c1F,8.9% (inactive)

row,Compound,cytotoxicity
1,COc1ccccc1OCCCn1cc(C#N)c2ccccc21,76.4% (active)
2,CNS(=O)(=O)c1ccc(Oc2ccc(S(=O)(=O)NC)cc2)cc1,-5.5% (inactive)
3,CCc1nnc(NC(=O)CSc2nccn2-c2cccc(C)c2C)s1,-9.5% (inactive)
4,CCC(=O)Nc1nonc1-c1nc2ccccc2n1CC(C)C,2.9% (inactive)
5,Cc1ccc(S(=O)(=O)NCc2cccnc2)s1,-11.9% (inactive)
6,Cn1c(N)c(C(=O)COC(=O)c2ccco2)c(=O)n(C)c1=O,-0.9% (inactive)
7,COCCCNC(=O)Cn1cc2c(n1)CCC(C)C2 (configuration not stated),-3.5% (inactive)
8,Cc1ccc(S(=O)(=O)Nc2cccc3ncccc23)s1,54.9% (active)
9,CCN1/C(=C/c2ccc3ccccc3[n+]2CC)C=Cc2ccccc21,54.3% (active)
10,Cc1oc(-c2ccccc2F)nc1CN1CCC(C(=O)NCc2cccs2)CC1,-2.2% (inactive)
11,CCn1ncc(Br)c1C(=O)Nc1ccc(C(=O)OC(C)C)cc1,-9.8% (inactive)
12,CCOC(=O)c1c(NC(=O)CCl)sc(C(=O)N(CC)CC)c1C,53.8% (active)
13,N=c1c(C(=O)NC2CCCC2)cc2c(=O)n3ccccc3nc2n1C1CCCC1,7.6% (inactive)
14,O=C(COC(=O)c1ccccc1)NCc1ccco1,6.9% (inactive)
15,O=C1CC(c2ccccc2)CC(O)=C1C=NCCCO (configuration not stated),4.4% (inactive)
16,COC(=O)[C@@]1(Cc2ccccc2)[C@H]2c3cc(C(=O)N(C)C)n(Cc4ccc(S(C)(=O)=O)cc4)c3C[C@H]2CN1C(=O)c1ccccc1,2.9% (inactive)
17,CCOc1ccc(NC2=NC(C(=O)NCc3ccccc3)CC(=O)N2)cc1 (configuration not stated),7.4% (inactive)
18,CCC(C)(C)n1c(=O)[nH]c2c(c1=O)CCC2,25.2% (inactive)
19,O=C(OCn1ncc(Br)c(Br)c1=O)c1ccccc1Cl,40% (inactive)
20,CCOC(=O)N1CCN(C(=O)c2cnsn2)CC1,-5.1% (inactive)
21,Cc1cc(C)c(C#N)c(SCC(=O)Nc2ccc3c(c2)OCO3)n1,-1.7% (inactive)
22,CC(=O)NC1C(=O)N(C)c2ccc(Br)cc21 (configuration not stated),-16.4% (inactive)
23,Cc1noc(C)c1CSc1nc2[nH]ncc2c(=O)n1-c1ccccc1,60.4% (active)
24,FC(F)(F)c1ccc(N2CCN(c3ncnc4c3nnn4Cc3ccccc3Cl)CC2)cc1,-17.6% (inactive)

row,Compound,cytotoxicity
1,COc1ccc(CNC(=O)C2CC(c3ccc(F)cc3)=NO2)cc1 (configuration not stated),3.2% (inactive)
2,CC(=O)n1cc(Nc2ccccc2C(=O)O)c2ccccc21,0.2% (inactive)
3,Cc1ccc2c(c1)c1c3n2CCN(C(=O)C2CC2)C3CCC1 (configuration not stated),-15.3% (inactive)
4,Cn1c(=O)[nH]c(=O)c2c1nc1n2CCCS1,35.1% (inactive)
5,Cc1cc(C(=O)OCC(=O)NCc2ccco2)c(C)n1-c1ccc(F)cc1,63.7% (active)
6,CCOc1ccccc1NC(=O)N1CCC(c2nc3ccccc3[nH]2)CC1,2.8% (inactive)
7,Cc1ccc(-c2cc(NC(=O)CCl)n(-c3ccccc3)n2)cc1,60.4% (active)
8,Cc1ccc(CN2CCN(C(=O)CCN3C(=O)c4ccccc4C3=O)CC2)cc1,6.3% (inactive)
9,COc1cc(OC)c(NC(=O)CCc2ccccc2)cc1Cl,-15.4% (inactive)
10,Cc1nn(-c2ccccc2)c(N2CCCC2)c1/C=N/n1cnc2scc(-c3ccccc3)c2c1=O,-0.7% (inactive)
11,CCOc1ccc2nc(SCC)[nH]c2c1,15.4% (inactive)
12,O=C(NC1CCCCCC1)C1CCN(C(=O)Cc2ccccc2)CC1,3.1% (inactive)
13,Cc1c(C(=O)N2CCOCC2)[nH]c2c1C(=O)CC(c1ccc(Cl)cc1)C2 (configuration not stated),5.8% (inactive)
14,COc1cc(C2CC(=O)c3cnc(N)nc3C2)cc(OC)c1OC (configuration not stated),0.9% (inactive)
15,Cc1nc(NC2=NCN(CCN3CCOCC3)CN2)nc2c(C)cccc12,4.7% (inactive)
16,COc1ccccc1N1CCN(c2ncnc3c2oc2ccccc23)CC1,-2.5% (inactive)
17,COc1ccc(C(C)=O)cc1COC(=O)c1c(C)noc1C,14% (inactive)
18,CCC1=C(C)N(CCCC(=O)O)C(=O)NC1c1cccc(Cl)c1Cl (configuration not stated),-11.7% (inactive)
19,Cc1ccc2cc(CN(Cc3ccco3)C(=O)c3cccs3)c(=O)[nH]c2c1,59.8% (active)
20,COc1cc(C2C(C#N)=C(N)Oc3cc(O)ccc32)cc2c1OCO2 (configuration not stated),-6.6% (inactive)
21,COc1ccc(NC(=O)CSc2nnc(-c3ccccc3C)n2C)cc1,3% (inactive)
22,Cc1ccc(NC(=O)C2(N(CC(C)C)C(=O)Cn3nnnc3N)CCCCC2)cc1,3% (inactive)
23,COc1ccc2cc(C(c3nnnn3Cc3ccccc3)N3CCCCCC3)c(=O)[nH]c2c1 (configuration not stated),17.3% (inactive)
24,CCCCOc1ccc(C(=O)N2CC(C)OC(C)C2)cc1 (configuration not stated),-6.4% (inactive)
